# According to ChEMBL document CHEMBL3988442, “University of Dundee, Small-Polar-MMV Screening Library” (2021):
# Out of some 48,000 compounds screened, about 13,000 (27%) showed an effect of 50% or more. This is one part of the list.
# System: Wolbachia pipientis
# Experiment: Anti-Wolbachia Cell-Based Screen
# Type: functional
# Parameters: scale not given: in the data most compounds retested in dose-response had high values
# Details: 5 µM
row,Structure (SMILES),Percent Effect [%]
1,Cc1cccc2cc(C(=O)N3CCSCC3)n(C)c12,-17.56
2,COc1ncc(NC(=O)Nc2cc(C)ccc2OC)cn1,7.981
3,O=C1CCOCCN1Cc1ccc(C(F)(F)F)c(F)c1,-2.892
4,CC(Cn1cccn1)NC(=O)NCCc1ccc(Cl)s1 (stereo not given),2.539
5,COc1c(C)cnc(CN(C)C(=O)Nc2ccc3c(c2)CCO3)c1C,3.992
6,C[C@@H](N)C(=O)N1CC2(CCNCC2)c2cc(Cl)ccc21.Cl.Cl,85.61
7,N#Cc1ccc(CN2CCN(C(=O)C3CCC3)[C@@H]3CS(=O)(=O)C[C@@H]32)cc1,-4.315
8,CCc1nccn1C1CCCN(C(=O)c2cn3cccnc3n2)C1 (stereo not given),-0.7445
9,CC(O)CN(C)S(=O)(=O)c1ccc(C#N)cc1F (stereo not given),-5.528
10,NC(=O)CCn1ccc(NC(=O)c2ccc(Br)o2)n1,-16.68
11,CS(=O)(=O)c1cccc(S(=O)(=O)NC(=O)c2cscn2)c1,-9.351
12,Cc1cccc2nc(CN3CCCC(C)C3)cc(=O)n12 (stereo not given),12.06
13,Cn1nnc2c1CCN(Cc1ccncc1)C2COCc1ccccc1.O=C(O)C(F)(F)F.O=C(O)C(F)(F)F (stereo not given),7.235
14,CCOc1cccc2c1OCC(C(=O)NS(=O)(=O)c1c(C)noc1C)=C2,100.1
15,O=C(Cc1ccccc1)N1CCC2(CC(=O)N(c3cccc(F)c3)C2)C1 (stereo not given),-7.146
16,Cc1cc(CN2CCN(CC3CC3)[C@@H]3CS(=O)(=O)C[C@@H]32)cc(C)c1O,22.76
17,CC(C)(O)CCc1ccc(C(=O)NCCC2CCCOC2)cc1 (stereo not given),-14.7
18,Cc1noc(CNc2ccc(CC(=O)N3CCSCC3)cc2)n1,-10.08
19,O=C(c1cc(-n2cccn2)ccc1Cl)N1CCCC(N2CCCC2)C1 (stereo not given),114.1
20,Cc1cccc(N2CCC3(CCN(Cc4ccccn4)CC3)CC2)n1.O=C(O)C(F)(F)F.O=C(O)C(F)(F)F,8.022
21,CC(C)CC(C)NCc1cccnc1N1CCN(c2ccccn2)CC1 (stereo not given),-4.161
22,CNC(=O)C1(Cc2cc(C(C)C)no2)CCN(Cc2ccccn2)C1 (stereo not given),108.3
23,O=C(NCCC1=CCCCC1)NCc1nnc2n1CCC2,7.36
24,COC[C@H]1CC[C@H]2[C@H](CCN2C(=O)c2ccncc2F)O1,114.1
25,O=C(c1ccccn1)N1CC(S(=O)(=O)c2ccc(Cl)cc2)C1,113.3

row,Structure (SMILES),Percent Effect [%]
1,COc1c(CNC2CCOc3ccccc32)c(C(C)C)nn1C (stereo not given),-0.8821
2,O=C(O)CSc1nnc(-c2ccn[nH]2)n1-c1cccc(C(F)(F)F)c1,-2.54
3,Cc1nc(-c2ccc(C(=O)O)cc2)cc(C2CCN(C(C)C)CC2)n1,130.3
4,COCC1c2nnn(CC3CC3)c2CCN1C(=O)c1cc(C)on1 (stereo not given),18.93
5,Cc1nc[nH]c1CN1CCn2nc(CN3CC[C@H](F)C3)cc2C1,-2.245
6,CN(Cc1ccc(F)cc1)CC1(O)CCN(C(=O)c2ccsc2)C1 (stereo not given),101.4
7,COC(=O)c1ccc(C(=O)NCc2nn(C)c3c2COCC3)cc1,116.6
8,O=C(Nc1cnccn1)[C@H]1COC[C@H]2CN(c3ncc(F)cn3)C[C@H]21,-11.52
9,CCc1nnc2n1CCN(C(=O)c1ccccc1OCC1CC1)C2,-2.361
10,Cc1ccccc1C(=O)NC1CCN(c2cnn(C)c2)C1=O (stereo not given),-0.04337
11,CC(C)(C)OC(=O)NC1CCC(NC(=O)c2ccc[nH]2)CC1 (stereo not given),-46.12
12,CC(C)N(CCNC(=O)N1CCCC(N(C)C)C1)C1CC1 (stereo not given),3.264
13,Cc1cc(CN2CCN(C(=O)NCCCc3cn[nH]c3C)CC2)on1,-23.87
14,CS(=O)(=O)N1CC2(CCN(C3CCCCC3)C2)Cc2ccccc21 (stereo not given),120
15,O=C1CCC2(CCCN(C(=O)C3CCCC3)C2)CN1CCc1c[nH]cn1 (stereo not given),-4.42
16,CNC(=O)NC(=O)CN1CCN(CC2CC2)c2ccccc21,5.416
17,Cn1ccc(CNC(=O)Nc2ccc(S(=O)(=O)C(F)F)cc2)c1,-20.88
18,COc1ccc(CN2C[C@H]3CC[C@](O)(c4ccc(C)cn4)[C@H]3C2)c(F)c1.O=C(O)CC(O)(CC(=O)O)C(=O)O,-13.42
19,CCc1nc(C2CCCN(C(=O)NC(C)C)C2)no1 (stereo not given),123.4
20,Cl.NCCC(=O)Nc1ccc(-c2ccccc2)cc1,116.3
21,CCCC1SCCN1C(=O)c1ccc(-n2ncc(C#N)c2N)cc1 (stereo not given),-7.11
22,CN(C)C[C@@H]1CCC[C@@H]2CN(c3ncccn3)C[C@@H]21.O=C(O)C(F)(F)F,2.797
23,CC(C)c1nc(CN(C)CC2CCN(CCO)CC2)no1,-11.77
24,COCC(C)NC(=O)Nc1cc(-c2ccccc2C)nn1CCO (stereo not given),-26.76
25,CCS(=O)(=O)N1CCc2c(COCc3ccncc3)cncc2C1,118.3
